Key:
Assay in all cases: log2 ratio of Biotin-Ahx-Ub-VS probe labelling (fragment/DMSO); higher = less target engagement (more negative = stronger competition), active = hit call of the paper (q ≤ 0.05, log2 ratio ≤ -1)
Conditions in all cases: compound concentration: 200 uM; treatment time: 3 h
[1] = biological target: T1, USP19 (UniProt O94966)
T1 sequence (whole entry): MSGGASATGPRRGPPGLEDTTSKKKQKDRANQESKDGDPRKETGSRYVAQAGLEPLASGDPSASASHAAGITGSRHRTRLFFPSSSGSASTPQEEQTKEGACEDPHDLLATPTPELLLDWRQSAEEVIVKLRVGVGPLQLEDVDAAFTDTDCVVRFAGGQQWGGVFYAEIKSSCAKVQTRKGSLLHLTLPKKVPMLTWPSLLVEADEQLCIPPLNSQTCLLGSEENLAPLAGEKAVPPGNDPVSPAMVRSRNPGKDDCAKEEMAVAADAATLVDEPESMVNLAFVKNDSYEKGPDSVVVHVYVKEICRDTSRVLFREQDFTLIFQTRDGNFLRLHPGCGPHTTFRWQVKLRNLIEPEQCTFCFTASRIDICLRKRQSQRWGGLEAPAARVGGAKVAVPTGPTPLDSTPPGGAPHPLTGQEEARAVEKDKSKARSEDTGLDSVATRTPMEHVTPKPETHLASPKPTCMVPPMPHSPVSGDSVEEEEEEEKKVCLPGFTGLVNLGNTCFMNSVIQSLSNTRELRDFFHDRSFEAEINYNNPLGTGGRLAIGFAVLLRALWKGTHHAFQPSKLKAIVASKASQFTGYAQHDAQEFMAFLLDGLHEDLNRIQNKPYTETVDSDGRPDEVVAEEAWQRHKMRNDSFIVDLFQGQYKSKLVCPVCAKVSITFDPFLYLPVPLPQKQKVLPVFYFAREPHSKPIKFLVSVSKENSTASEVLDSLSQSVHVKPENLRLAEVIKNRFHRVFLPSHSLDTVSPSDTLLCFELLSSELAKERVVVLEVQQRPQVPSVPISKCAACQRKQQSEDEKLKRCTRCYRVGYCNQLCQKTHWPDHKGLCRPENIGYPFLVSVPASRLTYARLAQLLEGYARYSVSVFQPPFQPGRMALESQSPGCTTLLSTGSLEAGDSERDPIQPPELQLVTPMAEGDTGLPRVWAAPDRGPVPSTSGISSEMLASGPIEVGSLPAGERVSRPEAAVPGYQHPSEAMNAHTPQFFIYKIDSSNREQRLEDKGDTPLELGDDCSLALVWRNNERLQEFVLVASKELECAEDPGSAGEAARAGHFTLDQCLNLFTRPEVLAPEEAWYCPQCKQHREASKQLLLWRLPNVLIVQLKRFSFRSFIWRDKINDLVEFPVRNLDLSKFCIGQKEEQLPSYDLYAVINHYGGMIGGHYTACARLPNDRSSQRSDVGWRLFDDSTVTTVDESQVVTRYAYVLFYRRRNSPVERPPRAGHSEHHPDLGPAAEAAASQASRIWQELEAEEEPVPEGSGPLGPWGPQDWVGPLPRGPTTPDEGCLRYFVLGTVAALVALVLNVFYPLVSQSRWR
In short: (§1)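 The table lists average log2 ratios of fragment over vehicle, from an unpaired t-test on global-median-normalised Spectronaut label-free quantities. Proteins with ≥2 unique peptides were used. Samples were HEK293T lysate (495 µg) treated in triplicate with fragment at 200 µM or vehicle for 3 h, then with Biotin-Ahx-Ub-VS (0.5 µM final) for 1 h, with labelled DUBs NeutrAvidin-enriched and run by diaPASEF LC-MS/MS.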

[2] = biological target: T2, USP22 (UniProt Q9UPT9)
T2 sequence (whole entry): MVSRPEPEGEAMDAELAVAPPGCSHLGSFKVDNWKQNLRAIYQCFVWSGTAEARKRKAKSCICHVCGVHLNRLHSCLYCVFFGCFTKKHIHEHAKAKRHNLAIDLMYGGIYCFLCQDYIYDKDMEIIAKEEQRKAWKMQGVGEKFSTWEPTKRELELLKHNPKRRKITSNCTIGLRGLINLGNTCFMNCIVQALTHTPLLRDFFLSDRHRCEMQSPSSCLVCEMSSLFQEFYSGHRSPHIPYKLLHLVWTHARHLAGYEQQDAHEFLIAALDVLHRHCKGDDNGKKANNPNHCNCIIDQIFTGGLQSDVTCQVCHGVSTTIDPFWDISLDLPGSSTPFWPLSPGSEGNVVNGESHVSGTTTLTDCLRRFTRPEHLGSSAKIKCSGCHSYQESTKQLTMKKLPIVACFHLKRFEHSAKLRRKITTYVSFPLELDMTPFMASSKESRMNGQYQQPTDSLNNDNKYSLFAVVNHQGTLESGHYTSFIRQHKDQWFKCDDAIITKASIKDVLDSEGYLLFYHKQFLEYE
In short: as §1

[3] = biological target: USP24 (UniProt Q9UPU5)
Sequence of USP24 (Q9UPU5 whole entry): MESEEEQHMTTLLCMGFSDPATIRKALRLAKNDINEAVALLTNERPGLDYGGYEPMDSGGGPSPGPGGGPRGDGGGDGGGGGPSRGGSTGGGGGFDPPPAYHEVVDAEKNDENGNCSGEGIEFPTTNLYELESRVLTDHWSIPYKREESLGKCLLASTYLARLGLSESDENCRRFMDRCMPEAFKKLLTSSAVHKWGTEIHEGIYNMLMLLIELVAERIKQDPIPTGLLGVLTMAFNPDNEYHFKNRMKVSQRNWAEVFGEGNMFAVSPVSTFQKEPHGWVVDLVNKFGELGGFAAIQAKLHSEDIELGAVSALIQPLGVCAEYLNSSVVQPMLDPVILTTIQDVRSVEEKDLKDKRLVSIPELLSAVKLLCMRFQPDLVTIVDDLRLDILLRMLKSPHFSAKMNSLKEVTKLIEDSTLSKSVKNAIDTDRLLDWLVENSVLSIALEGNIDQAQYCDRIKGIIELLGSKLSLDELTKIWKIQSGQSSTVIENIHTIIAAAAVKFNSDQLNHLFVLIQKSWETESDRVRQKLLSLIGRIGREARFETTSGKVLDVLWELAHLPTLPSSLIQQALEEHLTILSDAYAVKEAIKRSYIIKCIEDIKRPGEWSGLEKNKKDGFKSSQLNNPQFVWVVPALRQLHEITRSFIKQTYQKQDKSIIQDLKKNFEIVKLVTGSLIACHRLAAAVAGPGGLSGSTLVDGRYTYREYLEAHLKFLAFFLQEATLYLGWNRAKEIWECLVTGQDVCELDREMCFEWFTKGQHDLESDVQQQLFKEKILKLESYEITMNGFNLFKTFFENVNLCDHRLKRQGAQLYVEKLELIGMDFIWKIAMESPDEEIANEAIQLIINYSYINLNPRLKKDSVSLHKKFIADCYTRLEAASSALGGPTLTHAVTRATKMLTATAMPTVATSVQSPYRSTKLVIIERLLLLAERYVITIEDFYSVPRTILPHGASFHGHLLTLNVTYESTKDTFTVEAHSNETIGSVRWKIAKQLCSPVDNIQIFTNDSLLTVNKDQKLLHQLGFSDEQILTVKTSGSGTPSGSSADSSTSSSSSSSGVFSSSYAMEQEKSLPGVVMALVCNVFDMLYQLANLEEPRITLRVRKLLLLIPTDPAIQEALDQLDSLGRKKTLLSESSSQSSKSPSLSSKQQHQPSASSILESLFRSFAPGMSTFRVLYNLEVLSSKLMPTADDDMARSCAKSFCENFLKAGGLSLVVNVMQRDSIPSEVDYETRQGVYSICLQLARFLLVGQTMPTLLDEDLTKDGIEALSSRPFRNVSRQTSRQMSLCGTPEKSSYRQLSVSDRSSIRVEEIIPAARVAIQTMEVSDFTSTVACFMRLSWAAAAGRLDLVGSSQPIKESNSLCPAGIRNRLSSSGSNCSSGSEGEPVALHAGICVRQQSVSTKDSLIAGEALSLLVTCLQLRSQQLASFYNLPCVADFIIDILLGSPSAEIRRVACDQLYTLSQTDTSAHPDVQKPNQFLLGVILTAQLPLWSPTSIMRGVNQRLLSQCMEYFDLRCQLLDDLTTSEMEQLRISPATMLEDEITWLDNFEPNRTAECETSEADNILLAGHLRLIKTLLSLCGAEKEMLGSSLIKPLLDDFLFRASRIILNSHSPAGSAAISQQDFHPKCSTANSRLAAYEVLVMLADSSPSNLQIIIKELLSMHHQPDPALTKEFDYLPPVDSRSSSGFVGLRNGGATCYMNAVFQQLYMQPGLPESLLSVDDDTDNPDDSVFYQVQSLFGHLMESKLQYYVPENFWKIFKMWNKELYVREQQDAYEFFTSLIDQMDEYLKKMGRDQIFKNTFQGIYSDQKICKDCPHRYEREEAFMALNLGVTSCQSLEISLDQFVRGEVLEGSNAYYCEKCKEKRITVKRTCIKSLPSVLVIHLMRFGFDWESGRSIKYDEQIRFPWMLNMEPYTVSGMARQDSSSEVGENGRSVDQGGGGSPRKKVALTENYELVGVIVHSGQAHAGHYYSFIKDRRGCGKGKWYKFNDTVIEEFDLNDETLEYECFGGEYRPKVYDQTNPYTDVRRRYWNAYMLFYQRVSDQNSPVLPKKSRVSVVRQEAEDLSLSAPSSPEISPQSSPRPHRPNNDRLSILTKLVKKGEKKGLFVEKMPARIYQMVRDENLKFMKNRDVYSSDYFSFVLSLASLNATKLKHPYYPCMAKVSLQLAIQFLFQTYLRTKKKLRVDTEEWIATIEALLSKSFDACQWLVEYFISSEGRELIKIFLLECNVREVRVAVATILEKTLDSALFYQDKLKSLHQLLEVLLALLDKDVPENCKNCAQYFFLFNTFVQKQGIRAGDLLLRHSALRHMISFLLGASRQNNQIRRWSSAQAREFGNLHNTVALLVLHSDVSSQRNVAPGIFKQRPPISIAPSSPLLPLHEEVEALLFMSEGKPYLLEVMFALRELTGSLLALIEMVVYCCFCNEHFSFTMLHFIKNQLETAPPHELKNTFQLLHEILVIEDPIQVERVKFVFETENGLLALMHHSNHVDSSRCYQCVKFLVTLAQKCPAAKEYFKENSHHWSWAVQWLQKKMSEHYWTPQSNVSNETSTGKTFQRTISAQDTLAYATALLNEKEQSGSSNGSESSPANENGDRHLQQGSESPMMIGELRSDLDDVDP
In short: as §1

[4] = biological target: T3, USP25 (UniProt Q9UHP3)
T3 sequence (whole entry): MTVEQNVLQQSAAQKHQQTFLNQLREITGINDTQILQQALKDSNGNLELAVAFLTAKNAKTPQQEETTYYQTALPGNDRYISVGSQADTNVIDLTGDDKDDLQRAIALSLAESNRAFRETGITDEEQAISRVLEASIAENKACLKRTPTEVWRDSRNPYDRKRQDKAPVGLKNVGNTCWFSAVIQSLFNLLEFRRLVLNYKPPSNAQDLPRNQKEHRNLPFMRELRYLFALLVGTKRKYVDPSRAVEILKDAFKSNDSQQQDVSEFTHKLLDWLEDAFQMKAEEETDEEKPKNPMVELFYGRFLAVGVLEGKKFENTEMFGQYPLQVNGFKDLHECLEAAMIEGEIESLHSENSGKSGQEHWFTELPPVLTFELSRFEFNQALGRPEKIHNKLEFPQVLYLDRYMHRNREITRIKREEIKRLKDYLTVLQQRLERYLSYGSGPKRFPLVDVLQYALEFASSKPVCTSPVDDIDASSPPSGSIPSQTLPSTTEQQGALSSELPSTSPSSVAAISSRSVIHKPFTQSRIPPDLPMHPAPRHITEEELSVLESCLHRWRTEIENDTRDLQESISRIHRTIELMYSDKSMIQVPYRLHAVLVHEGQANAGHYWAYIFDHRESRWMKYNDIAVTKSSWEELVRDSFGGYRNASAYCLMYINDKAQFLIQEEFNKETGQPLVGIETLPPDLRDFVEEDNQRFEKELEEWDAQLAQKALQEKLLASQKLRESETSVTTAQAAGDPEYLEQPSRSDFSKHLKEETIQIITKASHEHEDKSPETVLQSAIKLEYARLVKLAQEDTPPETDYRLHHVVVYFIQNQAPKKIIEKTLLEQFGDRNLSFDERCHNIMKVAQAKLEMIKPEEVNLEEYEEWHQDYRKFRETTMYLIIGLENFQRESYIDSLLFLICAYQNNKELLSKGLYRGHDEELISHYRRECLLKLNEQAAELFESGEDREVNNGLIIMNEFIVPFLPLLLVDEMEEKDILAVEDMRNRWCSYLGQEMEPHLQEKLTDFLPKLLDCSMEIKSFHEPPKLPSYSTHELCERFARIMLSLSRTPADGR
In short: as §1

[5] = biological target: T4, USP28 (UniProt Q96RU2)
T4 sequence (whole entry): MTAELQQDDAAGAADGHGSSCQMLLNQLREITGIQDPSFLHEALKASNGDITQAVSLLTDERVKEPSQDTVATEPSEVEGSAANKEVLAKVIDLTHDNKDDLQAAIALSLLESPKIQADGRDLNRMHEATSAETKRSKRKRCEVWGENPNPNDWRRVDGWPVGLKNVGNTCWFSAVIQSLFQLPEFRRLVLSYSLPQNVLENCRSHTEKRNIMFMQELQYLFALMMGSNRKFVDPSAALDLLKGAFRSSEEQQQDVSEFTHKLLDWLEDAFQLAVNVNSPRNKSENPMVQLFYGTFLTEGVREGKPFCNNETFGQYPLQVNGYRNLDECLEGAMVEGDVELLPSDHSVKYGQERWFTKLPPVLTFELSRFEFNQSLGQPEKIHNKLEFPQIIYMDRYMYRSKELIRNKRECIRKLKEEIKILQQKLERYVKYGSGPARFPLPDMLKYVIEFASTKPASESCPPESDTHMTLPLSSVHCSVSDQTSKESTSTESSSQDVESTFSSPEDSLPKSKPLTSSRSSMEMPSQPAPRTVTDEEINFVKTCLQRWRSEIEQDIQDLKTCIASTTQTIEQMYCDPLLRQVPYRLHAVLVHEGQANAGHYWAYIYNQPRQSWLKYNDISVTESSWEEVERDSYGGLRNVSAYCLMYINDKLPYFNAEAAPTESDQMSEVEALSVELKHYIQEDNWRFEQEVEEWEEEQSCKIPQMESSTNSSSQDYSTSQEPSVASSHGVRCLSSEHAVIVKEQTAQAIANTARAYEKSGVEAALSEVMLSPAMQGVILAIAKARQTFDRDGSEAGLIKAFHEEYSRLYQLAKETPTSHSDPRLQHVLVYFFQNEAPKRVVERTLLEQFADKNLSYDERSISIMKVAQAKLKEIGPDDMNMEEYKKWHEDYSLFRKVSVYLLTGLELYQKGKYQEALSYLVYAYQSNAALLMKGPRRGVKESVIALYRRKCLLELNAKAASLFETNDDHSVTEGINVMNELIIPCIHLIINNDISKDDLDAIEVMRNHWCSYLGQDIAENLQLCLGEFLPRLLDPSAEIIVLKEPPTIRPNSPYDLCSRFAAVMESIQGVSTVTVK
In short: as §1

Measured: log2 ratio of Biotin-Ahx-Ub-VS probe labelling

O=C(CCl)N1CC2(CCOCC2)C1
inactive: [1] -0.144 | [2] 0.0357 | [3] -0.194 | [4] -0.275 | [5] -0.375

Source: the supplement of paper PMC11732987, “Enantioselective OTUD7B fragment discovery through chemoproteomics screening and high-throughput optimisation” (Communications Chemistry, 2025)
